Assay outcomes (PubChem)
In the library only some 9.2% were active in any assay of this set; here they are far more common.
FLuc counter = firefly luciferase modulation, counter-screen for miR-21 project | AID 588342 | 360,000 tested, 6.9% active | purified FLuc, Km substrates, luminescence inhibition | Potency, µM (top dose mostly 57.5 µM), without a hit: top-dose activity change, negative = inhibition, hits mostly inhibitors | P08659;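 note: plate controls were vehicle for no effect and reference inhibitor for full effect; nearly all actives have a fitted effect of over 55% in size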
Target sequence (P08659 whole entry, looked up): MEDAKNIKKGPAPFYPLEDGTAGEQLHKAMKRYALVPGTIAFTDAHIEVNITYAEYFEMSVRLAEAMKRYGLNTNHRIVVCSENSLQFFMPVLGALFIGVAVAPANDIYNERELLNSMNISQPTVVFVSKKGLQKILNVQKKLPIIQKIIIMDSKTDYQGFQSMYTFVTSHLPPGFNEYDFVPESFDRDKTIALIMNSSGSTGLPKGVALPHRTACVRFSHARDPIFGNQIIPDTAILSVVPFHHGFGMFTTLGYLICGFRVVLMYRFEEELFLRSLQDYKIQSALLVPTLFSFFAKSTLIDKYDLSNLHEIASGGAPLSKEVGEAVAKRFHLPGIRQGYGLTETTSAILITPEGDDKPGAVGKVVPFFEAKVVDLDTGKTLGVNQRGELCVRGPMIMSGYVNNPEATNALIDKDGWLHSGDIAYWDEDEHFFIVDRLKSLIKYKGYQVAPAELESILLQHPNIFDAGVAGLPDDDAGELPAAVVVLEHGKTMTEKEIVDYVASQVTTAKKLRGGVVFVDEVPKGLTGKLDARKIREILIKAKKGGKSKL
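Purified P. pyralis luciferase, 10 nM final, with Km-level 10 uM D-luciferin and 10 uM ATP in 50 mM Tris acetate pH 7.5, 10 mM Mg acetate, 0.01% Tween-20, 0.05% BSA; 6-point qHTS titration about 60 µM downward; luminescence read.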
ELG1 genotox = induces genotoxicity in HEK293T cells with luciferase-tagged ELG1; 330,000 tested, 1.3% active; Potency, µM (titrated, usually from 46 µM), without a hit: top-dose activity change, positive = activation, actives largely listed as activators; HEK293T ELG1-luciferase reporter, luminescence, 16 h; note: % of control where 0% means no effect; nearly all actives have a fitted effect of over 60% in size
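HEK293T cells expressing luciferase-tagged ELG1 were treated with compound or DMSO for 16 hr at 37°C. Luciferase activity was then read after 30 min with ONE-Glo at room temperature; rising signal flags genetic stress.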
SMN2 splice enh = SMN2 splice variant enhancement; Potency, µM (top dose mostly 46.1 µM), for inactives: top-dose activity change, positive = activation, hits mostly activators; HEK293 SMN2-luciferase splicing reporter, luminescence, 30-36 h; 210,000 tested, 2.8% active; note: % of control where 0% means no effect; nearly all actives have a fitted effect of over 55% in size
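qHTS luciferase splicing reporter: luminescence rises when SMN2 exon 7 is included in transfected HEK293 cells. Compound exposure lasted 30-36 h at 37C, with 4.5 mM final sodium butyrate as control, followed by a ONE-Glo read.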
NPC1 prom act = activators of NPC1 promoter. Huh7 NPC1 promoter luciferase reporter, 24 h. Potency, µM (highest dose often 9.22 µM), for inactives: at the top dose activation, most hits filed as activators. 320,000 tested, 2.4% active; note: % of control where 0% means no effect; nearly all actives have a fitted effect of over 60% in size
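Huh7 reporter cells (NPC1 promoter driving luciferase) are dosed with compound for 24 h at 37 °C, 5% CO2; luciferase detection reagent is then added and luminescence measured after 10 min at ambient temperature.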
ELG1 repair inh = inhibitors of ELG1-dependent DNA repair in HEK293T cells. HEK293T ELG1-luciferase reporter, luminescence, 16 h; DNA damage induced by 5-fluorouridine. Potency, µM (series often up to 46.1 µM), for the others: at the top dose activity change, negative = inhibition, actives largely listed as inhibitors. 330,000 tested, 2.3% active. AID 504467; note: % is set by controls: 0 for no effect and ±100 for the full control effect; nearly all actives have a fitted effect of over 55% in size
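Quantitative HTS, concentration-response format. 2,000 cells/well co-treated with 5-fluorouridine and compound, 16 hr in 5% CO2 at 37 °C; ONE-Glo luminescence read after 30 min.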
Rab9 promoter act = activators of Rab9 promoter; Huh7 Rab9 promoter-luciferase reporter, luminescence, 24 h; Potency, µM (doses to about 9.22 µM), inactives show top-dose activation, negative = inhibition, most hits filed as activators; 320,000 tested, 2.8% active; AID 485297; note: % of control where 0% means no effect; nearly all actives have a fitted effect of over 60% in size
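Huh7 cells stably carrying a Rab9 promoter-luciferase reporter, 1500 cells per well in OP-MEM I with 10% FBS, treated with compound 24 hours at 37C. Luciferase activity read by luminescence after 10 minutes with Amplite reagent.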
An asterisk follows results filed as active. Calls come from the whole dose curve; as a rule, active = well fitted curve in the direction sought with a large enough effect; inconclusive = small, poorly fitted or top-dose-only effect, or another doubt; inactive = no such curve, though single readings can be large; an effect the other way counts as inactive or inconclusive. Potency is the fitted concentration of half-maximal effect.

What do the screens show for `COc1ccc(OC)c(NC(=O)c2csc(Cl)c2OC)c1`?
FLuc counter: 15µM*; ELG1 genotox: 3%; NPC1 prom act: 2%; ELG1 repair inh: 5%; Rab9 promoter act: -2%

What do the screens show for `COc1ccccc1NC(=O)CSc1nc2[nH]ncc2c(=O)[nH]1`?
FLuc counter: 4%; ELG1 genotox: -2%; NPC1 prom act: 3%; ELG1 repair inh: 14%; Rab9 promoter act: -3%

How did CCC(=O)Nc1ccc(-c2nnc(-c3ccccc3)o2)cc1 do in these assays?
FLuc counter: 0.95µM*; ELG1 genotox: inconclusive; NPC1 prom act: 0.32µM*; ELG1 repair inh: inconclusive; Rab9 promoter act: 0.32µM*

How did COc1ccc(CNC(=O)C[C@H]2C[C@H](C(=O)N3CCCCC3)[C@@]3(C)c4[nH]c5cc(-c6ccco6)ccc5c4CCN3C2=O)cc1OC do in these assays?
ELG1 genotox: -10%; ELG1 repair inh: 21µM*

Results for CC(=O)c1cccc(NC(=S)NC(=O)c2ccc(C)cc2Cl)c1 ?
FLuc counter: 15µM*; ELG1 genotox: 12%; SMN2 splice enh: inconclusive; NPC1 prom act: 24%; ELG1 repair inh: inconclusive; Rab9 promoter act: inconclusive

Results for O=C(c1cc2c(s1)CCCC2)n1cccn1 ?
FLuc counter: 21µM*; ELG1 genotox: 5%; SMN2 splice enh: -1%; NPC1 prom act: -1%; ELG1 repair inh: 16%; Rab9 promoter act: -6%

What do the screens show for `COc1ccc(/C=C2\COc3ccccc3C2=O)c(OC)c1`?
FLuc counter: 4.8µM*; ELG1 genotox: inconclusive; NPC1 prom act: -17%; ELG1 repair inh: inconclusive; Rab9 promoter act: 0%

Results for COc1ccc(C(=O)Nc2nnc(Cc3ccc(OC)c(OC)c3)s2)c(OC)c1 ?
FLuc counter: 27µM*; ELG1 genotox: 12%; NPC1 prom act: 14%; ELG1 repair inh: -19%; Rab9 promoter act: 15%

What do the screens show for `Cc1nc2c(C(=O)NCc3ccc4c(c3)OCO4)cnn2c(C)c1Cc1ccc(F)cc1Cl`?
FLuc counter: 1%; ELG1 genotox: -10%; SMN2 splice enh: -15%; NPC1 prom act: 1%; ELG1 repair inh: 21µM*; Rab9 promoter act: -1%

How did O=C(CCn1cccc1)Nc1ccc(OC(F)(F)F)cc1 do in these assays?
FLuc counter: 4%; ELG1 genotox: 13%; NPC1 prom act: -2%; ELG1 repair inh: -5%; Rab9 promoter act: 4%

Results for Cn1cccc1/C=C1\SC(=S)N(Nc2ccccc2)C1=O ?
FLuc counter: inconclusive; ELG1 genotox: 9%; NPC1 prom act: 12%; ELG1 repair inh: inconclusive; Rab9 promoter act: 17%

How did COc1cc(C(=O)N/N=C(\c2ccccc2)c2ccccn2)cc(OC)c1OC do in these assays?
FLuc counter: 1%; ELG1 genotox: inconclusive; SMN2 splice enh: -83%; NPC1 prom act: -25%; ELG1 repair inh: inconclusive; Rab9 promoter act: -48%

What do the screens show for `Cc1ccc(NC(=O)c2cnccn2)cc1C`?
FLuc counter: 11µM*; ELG1 genotox: inconclusive; NPC1 prom act: 3.2µM*; ELG1 repair inh: inconclusive; Rab9 promoter act: 3.2µM*

What do the screens show for `O=C(COC(=O)COc1ccc(Cl)cc1)Nc1ccc(N2CCOCC2)cc1`?
FLuc counter: -9%; ELG1 genotox: 0%; SMN2 splice enh: 12%; NPC1 prom act: 0%; ELG1 repair inh: 16%; Rab9 promoter act: 2%

Results for COc1cc(NC(=O)c2ccccc2-n2cnnn2)cc(OC)c1 ?
FLuc counter: -2%; ELG1 genotox: 0%; NPC1 prom act: -2%; ELG1 repair inh: 14%; Rab9 promoter act: -3%

How did CCCC(C(=O)O)N1C(=O)/C(=C/c2cccn2C)SC1=S (stereo not given) do in these assays?
FLuc counter: 1%; ELG1 genotox: 1%; SMN2 splice enh: -9%; NPC1 prom act: 0%; ELG1 repair inh: 8%; Rab9 promoter act: -4%

How did COc1cccc2cc(-c3nc4ccccc4o3)c(=O)oc12 do in these assays?
FLuc counter: 2.7µM*; ELG1 genotox: 21µM*; SMN2 splice enh: 25%; NPC1 prom act: 2%; ELG1 repair inh: inconclusive; Rab9 promoter act: 5%

How did Oc1ccccc1/C=N/c1c(-c2ccco2)nc2ccccn12 do in these assays?
FLuc counter: 27µM*; ELG1 genotox: inconclusive; SMN2 splice enh: 3%; NPC1 prom act: inconclusive; ELG1 repair inh: inconclusive; Rab9 promoter act: inconclusive

Results for COc1ccc(CNCc2ccc(OC)c3ccccc23)cc1 ?
FLuc counter: 6%; ELG1 genotox: -7%; NPC1 prom act: 1%; ELG1 repair inh: -10%; Rab9 promoter act: -6%

Results for CCOc1ccc(/C=C2\SC(N3CCCCC3)=NC2=O)cc1 ?
FLuc counter: inconclusive; ELG1 genotox: 4%; NPC1 prom act: 1%; ELG1 repair inh: 11%; Rab9 promoter act: -2%

How did Cc1cc(C)c2c(n1)SCC(=O)N2CC(=O)Nc1ccc(Br)c(C)c1 do in these assays?
FLuc counter: -5%; ELG1 genotox: -2%; NPC1 prom act: -2%; ELG1 repair inh: 21%; Rab9 promoter act: 12%

Results for O=C1c2ccccc2C(=O)C1(CO)c1ccc(OC(F)F)cc1 ?
FLuc counter: 0.95µM*; ELG1 genotox: inconclusive; NPC1 prom act: inconclusive; ELG1 repair inh: inconclusive; Rab9 promoter act: 0.45µM*

Results for COc1ccc(/C=C2\CCc3ccccc3C2=O)cc1CN1CCOCC1 ?
FLuc counter: 7.6µM*; ELG1 genotox: inconclusive; NPC1 prom act: 2%; ELG1 repair inh: inconclusive; Rab9 promoter act: -1%

How did CCn1cnc2sc(C(=O)Nc3ccc4c(c3)OCO4)c(C)c2c1=O do in these assays?
FLuc counter: 11µM*; ELG1 genotox: 8.9µM*; SMN2 splice enh: 13µM*; NPC1 prom act: inconclusive; ELG1 repair inh: inconclusive; Rab9 promoter act: 2.8µM*

Results for COc1ccccc1C(=O)Nc1nnc(-c2ccc(F)cc2)s1 ?
FLuc counter: 4.8µM*; ELG1 genotox: 14%; NPC1 prom act: 3.2µM*; ELG1 repair inh: inconclusive; Rab9 promoter act: 4.5µM*

Results for Cc1ccc2cc(NC(=O)c3ccc(C(C)(C)C)cc3)ccc2n1 ?
FLuc counter: 9.5µM*; ELG1 genotox: -15%; NPC1 prom act: -2%; ELG1 repair inh: inconclusive; Rab9 promoter act: 2%

What do the screens show for `COc1ccc2cc(C[C@@H]3CC[C@@H](CNC(N)=O)O3)ccc2c1`?
ELG1 genotox: 18%; ELG1 repair inh: inconclusive

What do the screens show for `CCc1nc2nc(C)c(NS(=O)(=O)c3ccc(C4CCCCC4)cc3)c(=O)n2[nH]1`?
FLuc counter: 1%; ELG1 genotox: -1%; NPC1 prom act: 1%; ELG1 repair inh: 0%; Rab9 promoter act: -7%
